A number with no mark means an inactive call. No rule for the calls is given here.
These molecules were tested against Pantothenate synthetase (Mycobacterium tuberculosis (strain ATCC 25618 / H37Rv)) (UniProt P9WIL5) (assay: Recombinant Mtb pantothenate synthetase (PanC) inhibitors, coupled enzyme, confirmatory (AID 375;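 also: 0% = full reaction with vehicle and 100% = no enzyme background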)). Conditions: coupled enzyme assay; at 10 µM, stronger effect = higher value.
Sequence of Pantothenate synthetase (Mycobacterium tuberculosis (strain ATCC 25618 / H37Rv)) (P9WIL5 whole entry, looked up): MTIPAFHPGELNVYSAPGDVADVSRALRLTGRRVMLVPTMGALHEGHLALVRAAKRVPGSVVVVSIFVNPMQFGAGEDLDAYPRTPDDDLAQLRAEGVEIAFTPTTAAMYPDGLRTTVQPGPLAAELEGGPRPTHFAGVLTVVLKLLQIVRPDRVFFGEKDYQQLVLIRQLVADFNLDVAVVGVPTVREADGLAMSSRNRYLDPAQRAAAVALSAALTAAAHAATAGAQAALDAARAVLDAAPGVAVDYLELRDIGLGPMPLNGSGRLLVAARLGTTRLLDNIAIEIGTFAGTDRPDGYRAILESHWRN

SMILES | inhibition [%]
CCOC(=O)C1=C(C)Nc2nnnn2C1c1c[nH]c2ccccc12 (stereo not given) | 3
Cc1cc(C(=O)OCCO)c(C#N)c(N)n1 | 0
CCOc1ccc2nc(SCc3ccc(C(=O)OC)o3)[nH]c2c1 | 0
CN1CCCN(C(c2ccccc2)c2ccc(Cl)cc2)CC1 (stereo not given) | 0
COc1ccc2[nH]c(=O)c(CN(CCO)S(=O)(=O)c3ccc4c(c3)OCCO4)cc2c1 | 0
CCOc1ncccc1C(=O)OCC(=O)N1CC(=O)Nc2ccccc21 | 0
O=C(COc1ccc2ccccc2c1)N1CCCC1 | 8
COCCCNC(=O)c1c(N)n(-c2cccc(S(N)(=O)=O)c2)c2nc3ccccc3nc12 | 2
CCOC(=O)c1cnn(-c2ncnc3c2cnn3Cc2ccccc2)c1N | 5
Cc1cc(C)c2c(n1)nn1c(N3CCOCC3)cc(C)nc21 | 0
O=C(C1CC1)N1CCc2cc(Br)cc(S(=O)(=O)N3CCOCC3)c21 | 3
CCOc1ccccc1C(=O)N1CCN(c2cccc(Cl)c2)CC1 | 0
Cc1cc(C)c2c(=O)[nH]c(=O)n(Cc3ccccc3)c2n1 | 0
Cc1nc2ccc(S(=O)(=O)NC(C(=O)Nc3nccs3)C(C)C)cc2s1 (stereo not given) | 0
COc1ccc(C(=O)NC(=O)CSc2nnc(-c3ccco3)n2-c2ccccc2)cc1 | 0
COc1ccccc1OCC(O)COC(N)=O (stereo not given) | 6
CCOc1ccc(NC(=O)CN2C(=O)C3CCCN3C2=O)cc1 (stereo not given) | 0
CC1(c2ccc(OC(F)F)cc2)NC(=O)N(CC(=O)Nc2ccc3c(c2)OCO3)C1=O (stereo not given) | 3
CC1C=CC(C)C(C(=O)O)C1C(=O)O (stereo not given) | 0
CC(C)CC(=O)CN1C(=O)C2(OCCO2)c2ccccc21 | 0

SMILES | inhibition [%]
COc1ccc(C(O)Cn2c(=N)n(CCCN(C)C)c3ccccc32)cc1 (stereo not given) | 0
Cc1c(Cl)cnc(NC(=O)COC(=O)C(NC(=O)c2ccco2)C(C)C)c1Cl (stereo not given) | 8
CCOC(=O)c1c(C)n(C)c2ccc(O)c(S(=O)(=O)c3ccccc3)c12 | 9
CCOc1ccccc1C1CC(=O)NC(SCC)=C1C#N (stereo not given) | 0
COCc1cc(=O)[nH]c(Nc2nc3ccccc3o2)n1 | 0
C=C(CC)C(=O)c1ccc(OCC(=O)O)c(Cl)c1Cl | 0
C=CCc1cc(C(=O)N2CCCCC2)ccc1O | 0
Cc1cc2cc(CNC(=O)c3ccc4c(c3)OCO4)ccc2[nH]1 | 0
CCC(=O)NC1(C(F)(F)F)C(=O)NC(C)=C1C#N (stereo not given) | 6
Cc1oc2c(c1C(=O)NCc1ccccc1)CCCC2 | 0
N#Cc1ccc(-c2csc(NC(=O)C3CC3)n2)cc1 | 0
CCOc1ccc2nc(S(N)(=O)=O)sc2c1 | 3
Cc1cc(N2CCN(C)CC2)nc(N2CCOCC2)n1 | 0
COc1ccc(-c2c3c(=O)n(C)c(=O)n(C)c3cn2-c2cccc(OC)c2)cc1 | 0
COc1cccc(C(=O)Nc2ccc(C)cc2)c1 | 1
CCOC(=O)C1CCN(c2c(Nc3ccc4c(c3)OCCO4)c(=O)c2=O)CC1 | 0
Cc1ccc(-c2nnn(CC(=O)N(CC(=O)NC3CCCCC3)c3cnc4ccccc4c3)n2)o1 | 8
O=C(NCC(=O)N(c1ccc2c(c1)OCCO2)C(C(=O)NC1CCCC1)c1ccco1)c1ccco1 (stereo not given) | 6
Cc1cc(NCCCn2ccnc2)n2c(nc3ccccc32)c1C#N | 0
CCOC(=O)CSc1nc2cc(C(=O)NCc3ccco3)ccc2c(=O)n1-c1ccc(F)cc1 | 3
